Data published in PubChem BioAssay (Tox21).
Records with an inconclusive call do not appear. Entries that show only a call come without a potency. Activity calls are given as the source filed them. Unless noted, calls come from the whole dose curve.

What was measured:
[1] = Nuclear factor erythroid 2-related factor 2/antioxidant responsive element (Nrf2/ARE) small molecule agonists: qHTS cell viability counter screen in human keratinocytes (AID 1919968; active = well fitted curve in the direction sought with a large enough effect in the repeat runs; an effect the other way counts as inactive or inconclusive; note: nearly all actives have a fitted effect of over 55% in size)
Method in brief: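 Parallel cytotoxicity read: KeratinoSens HaCaT cells, compound treatment 23 h, viability by CellTiter-Fluor fluorescence 1 h post-reagent.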

[2] = Nuclear factor erythroid 2-related factor 2/antioxidant responsive element (Nrf2/ARE) small molecule agonists: luciferase reporter gene qHTS assay in human keratinocytes (AID 1919969); note: nearly all actives have a fitted effect of over 35% in size; note: potency is the fitted concentration of half-maximal effect
[3] = target: Gonadotropin-releasing hormone receptor (Homo sapiens) (UniProt P30968); assay: Human gonadotropin-releasing hormone receptor (GnRHR) small molecule agonists, calcium flux assay in GnRHR-HEK293 cells (AID 1920063); note: nearly all actives have a fitted effect of over 35% in size
Method in brief: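 Calcium flux, agonist mode, human GnRHR stably integrated in HEK293; dye 1 h at 37 C before compound; Ex/Em=480/540 kinetic read, 3 min; 15 concentrations, triplicate.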

[4] = target: KiSS-1 receptor (Homo sapiens) (UniProt Q969F8); assay: Human kisspeptin (KISS1R) small molecule agonists, calcium flux assay in KISS1R-HEK293 cells (AID 1920064; active = well fitted curve in the direction sought with a large enough effect in the repeat runs; an effect the other way counts as inactive or inconclusive)
Method in brief: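 Triplicate 15-concentration series were applied to dye-loaded human KISS1R HEK293 cells, and agonist-evoked calcium fluorescence was captured for 3 min.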

[5] = G protein-coupled receptor (GPCR) small molecule agonists, calcium flux assay: HEK293 wild type cell line counter screen (AID 1920065)
Method in brief: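 Non-specific calcium responders were flagged by adding DMSO-dissolved compounds to dye-loaded cells and reading 480/540 nm fluorescence each second for 3 min; ATP served as positive control.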

[6] = p53 small molecule agonists, cell-based qHTS assay with human liver microsomes (AID 1963577);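 note: p53 response element beta-lactamase reporter cells with liver microsomes plus NADPH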
Method in brief: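 16 h, 37 C exposure of p53RE-bla cells to compounds with human liver microsomes and NADPH (0.5 mg/mL final each); detection via LiveBLAzer mixture, 2 h dark at room temperature.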

[7] = p53 small molecule agonists, cell-based qHTS assay with rat liver microsomes (AID 1963578)
Method in brief: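 With rat liver microsomes and NADPH present (0.5 mg/mL final each), p53RE-bla cells are treated with compound for 16 h at 37 C. LiveBLAzer detection mixture is then applied for 2 h at room temperature in the dark.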

[8] = p53 small molecule agonists, cell-based qHTS assay with human liver microsomes: qHTS cell viability counter screen (AID 1963579); note: nearly all actives have a fitted effect of over 45% in size
Method in brief: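 In this multiplexed counter screen, the reporter plates were subsequently treated with CellTiter-Glo so that cell viability, reflected by luminescence, could be recorded for p53RE-bla cells dosed 16 h with compounds under microsomal activation (HLM and NADPH).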

[9] = p53 small molecule agonists, cell-based qHTS assay with rat liver microsomes: qHTS cell viability counter screen (AID 1963580); note: nearly all actives have a fitted effect of over 45% in size
Method in brief: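 Rat liver microsome (0.5 mg/mL final) and NADPH (0.5 mg/mL final) co-incubation with compounds for 16 h at 37 C on HCT-116 p53RE-bla cells; cytotoxicity taken from intracellular ATP luminescence.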

[10] = target: 5-hydroxytryptamine receptor 2A (Homo sapiens) (UniProt P28223); assay: 5-hydroxytryptamine receptor 2A (HTR2A) small molecule antagonists, cell-based qHTS assay (AID 1963586); note: nearly all actives have a fitted effect of over 45% in size
Method in brief: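 CHO cells stably expressing human HTR2A were plated for 18 h at 37 C, then loaded with calcium dye for 1 h. Compounds were preincubated 5 min at room temperature before DOI (4 nM solution) was added. Kinetic fluorescence was read for 3 min.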

[11] = target: 5-hydroxytryptamine receptor 2A (Homo sapiens) (UniProt P28223); assay: 5-hydroxytryptamine receptor 2A (HTR2A) small molecule agonists, cell-based qHTS assay (AID 1963587); note: nearly all actives have a fitted effect of over 30% in size
Method in brief: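 Kinetic calcium-flux fluorescence (2 min, 1 sec intervals) after compound addition in agonist mode. HTR2A-CHO cells were cultured 18 h, then dye-loaded 1 h at 37 C.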

[12] = target: Muscarinic acetylcholine receptor M1 (Homo sapiens) (UniProt P11229); assay: Cholinergic receptor muscarinic 1 (CHRM1) small molecule antagonists, cell-based qHTS assay (AID 1963588); note: nearly all actives have a fitted effect of over 40% in size
Method in brief: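 Compounds were tested at 15 concentrations in three independent runs. Dye-loaded CHRM1-CHO cells were exposed 5 min at room temperature before stimulation by acetylcholine added at 50nM. Intracellular calcium was read kinetically on FDSS for 3 min.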

[13] = target: Muscarinic acetylcholine receptor M1 (Homo sapiens) (UniProt P11229); assay: Cholinergic receptor muscarinic 1 (CHRM1) small molecule agonists, cell-based qHTS assay (AID 1963589); note: nearly all actives have a fitted effect of over 35% in size
Method in brief: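 qHTS, 15-point titration, 3 independent runs: compounds pin-transferred onto dye-loaded CHRM1-CHO cells (human M1), calcium fluorescence followed every second to detect agonism.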

[14] = cAMP Responsive Elements (CRE) small molecule agonists, cell-based qHTS assay (AID 1963590)
Method in brief: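 Quantitative HTS for CRE agonists: HEK 293T CRE-bla cells, overnight plating, 3 h compound incubation at 37 C/5% CO2, then 2 h room-temperature LiveBLAzer B/G FRET substrate loading.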

[15] = cAMP Responsive Elements (CRE) small molecule antagonists, cell-based qHTS assay (AID 1963591; active = well fitted inhibition curve with a large enough effect in the signal ratio in the repeat runs, not every such curve was filed as active; the % refers to the signal ratio)
Method in brief: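 Fluorescence intensity from cleaved LiveBLAzer B/G substrate (2 h, room temperature) quantified CRE-bla activity in HEK 293T cells exposed 3 h to compound with 0.25 uM final NKH477.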

[16] = target: D(2) dopamine receptor (Homo sapiens) (UniProt P14416); assay: Dopamine D2 receptor (DRD2) small molecule agonists, cell-based qHTS assay (AID 1963594); note: nearly all actives have a fitted effect of over 35% in size
Method in brief: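 cAMP accumulation in DRD2-HEK293 cells measured by HTRF after 1 h detection; compounds added 10 min before NKH477 (200nM […]) forskolin-analogue stimulation, 30 min at room temperature, with Ro20-1724 present at 0.1 mM final.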

[17] = target: Beta-2 adrenergic receptor (Homo sapiens) (UniProt P07550); assay: Adrenergic beta2 receptor (ADRB2) small molecule antagonists, cell-based qHTS assay (AID 1963592); note: series mostly up to about 92 µM; nearly all actives have a fitted effect of over 50% in size
Method in brief: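 Assay format: CHO-ADRB2 cells, 18-20hr seeding at 37C/5% CO2, then compound plus 1nM isoproterenol agonist mix for 0.5hr RT. Homogeneous time-resolved fluorescence cAMP detection after 1hr, expressed as 665/615 nm ratio.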

[18] = target: D(2) dopamine receptor (Homo sapiens) (UniProt P14416); assay: Dopamine D2 receptor (DRD2) small molecule antagonists, cell-based qHTS assay (AID 1963595; active = well fitted inhibition curve with a large enough effect in the signal ratio in the repeat runs, with a control signal flat; the % refers to the signal ratio)
Method in brief: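 Human DRD2 antagonist qHTS measuring cAMP by HTRF. The cells are exposed to compound for 10 min, then to NKH477 (200 nM) and quinpirole (12 nM) for 30 min at RT, with Ro20-1724 (0.1 mM) present throughout.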

[19] = target: Beta-2 adrenergic receptor (Homo sapiens) (UniProt P07550); assay: Adrenergic beta2 receptor (ADRB2) small molecule agonists, cell-based qHTS assay (AID 1963593);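 note: CHO cells stably overexpressing human ADRB2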
Method in brief: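 CHO cells stably over-expressing ADRB2 were plated overnight at 37C, then dosed with compounds plus a stimulation mix containing 100uM IBMX and 25uM Ro-20-1724 for 0.5hr at room temperature. cAMP was measured by HTRF competition, 1hr.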

[20] = p53 small molecule agonists, cell-based qHTS assay: qHTS cell viability counter screen (AID 1963581); note: nearly all actives have a fitted effect of over 45% in size
Method in brief: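 Multiplexed with the reporter read, a CellTiter-Glo step (30 min, room temperature) gauges ATP-based viability of HCT-116 p53RE-bla cells after 16 h compound incubation at 37 C.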

Chain of Beta-2 adrenergic receptor (Homo sapiens) (P07550 whole entry, looked up): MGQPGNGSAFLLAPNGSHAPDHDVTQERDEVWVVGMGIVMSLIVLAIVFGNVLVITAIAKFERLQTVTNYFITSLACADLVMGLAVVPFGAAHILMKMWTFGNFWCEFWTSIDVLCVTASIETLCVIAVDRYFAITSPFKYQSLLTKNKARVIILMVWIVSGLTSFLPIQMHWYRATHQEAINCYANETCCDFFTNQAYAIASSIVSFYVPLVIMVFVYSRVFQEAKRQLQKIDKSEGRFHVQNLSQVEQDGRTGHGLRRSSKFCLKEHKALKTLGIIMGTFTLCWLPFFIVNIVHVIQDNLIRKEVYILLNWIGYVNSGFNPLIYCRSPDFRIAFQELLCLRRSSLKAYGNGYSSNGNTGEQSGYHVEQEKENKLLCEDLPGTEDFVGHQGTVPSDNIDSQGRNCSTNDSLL
Chain of Muscarinic acetylcholine receptor M1 (Homo sapiens) (P11229 whole entry, looked up): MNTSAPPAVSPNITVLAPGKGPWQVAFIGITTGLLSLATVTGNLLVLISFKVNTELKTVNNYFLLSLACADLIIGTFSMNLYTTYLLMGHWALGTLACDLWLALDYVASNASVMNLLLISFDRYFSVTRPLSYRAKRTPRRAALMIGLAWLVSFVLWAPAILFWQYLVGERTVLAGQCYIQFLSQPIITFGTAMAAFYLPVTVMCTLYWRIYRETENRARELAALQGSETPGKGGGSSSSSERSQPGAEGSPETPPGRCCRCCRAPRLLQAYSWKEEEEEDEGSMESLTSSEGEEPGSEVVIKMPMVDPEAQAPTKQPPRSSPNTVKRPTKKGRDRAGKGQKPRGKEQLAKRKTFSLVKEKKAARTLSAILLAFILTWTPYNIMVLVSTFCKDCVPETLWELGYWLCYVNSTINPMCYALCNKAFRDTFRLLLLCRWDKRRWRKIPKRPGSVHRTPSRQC
Chain of KiSS-1 receptor (Homo sapiens) (Q969F8 whole entry, looked up): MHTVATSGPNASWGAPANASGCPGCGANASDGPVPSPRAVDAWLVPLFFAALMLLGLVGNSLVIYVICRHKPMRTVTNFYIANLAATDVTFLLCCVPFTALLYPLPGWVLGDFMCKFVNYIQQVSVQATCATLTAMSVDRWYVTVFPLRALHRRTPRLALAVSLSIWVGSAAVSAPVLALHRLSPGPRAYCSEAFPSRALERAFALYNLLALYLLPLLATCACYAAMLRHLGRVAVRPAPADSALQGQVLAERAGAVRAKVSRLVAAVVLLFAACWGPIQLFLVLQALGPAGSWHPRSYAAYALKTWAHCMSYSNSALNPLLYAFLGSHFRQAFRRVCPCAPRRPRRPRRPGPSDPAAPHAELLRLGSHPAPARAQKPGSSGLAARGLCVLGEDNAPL
Chain of 5-hydroxytryptamine receptor 2A (Homo sapiens) (P28223 whole entry, looked up): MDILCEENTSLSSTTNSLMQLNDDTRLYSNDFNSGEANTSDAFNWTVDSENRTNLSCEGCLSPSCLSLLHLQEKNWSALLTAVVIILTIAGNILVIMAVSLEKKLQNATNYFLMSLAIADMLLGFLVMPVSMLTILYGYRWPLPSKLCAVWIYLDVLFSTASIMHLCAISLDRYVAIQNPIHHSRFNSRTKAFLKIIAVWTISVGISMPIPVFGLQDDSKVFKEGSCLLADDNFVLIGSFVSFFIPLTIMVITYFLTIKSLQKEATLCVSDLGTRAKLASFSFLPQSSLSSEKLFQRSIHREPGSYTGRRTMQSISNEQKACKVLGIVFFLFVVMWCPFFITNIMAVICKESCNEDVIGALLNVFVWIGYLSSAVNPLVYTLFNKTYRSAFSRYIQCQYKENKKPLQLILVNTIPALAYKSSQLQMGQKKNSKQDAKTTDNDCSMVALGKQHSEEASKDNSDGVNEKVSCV
Chain of Gonadotropin-releasing hormone receptor (Homo sapiens) (P30968 whole entry, looked up): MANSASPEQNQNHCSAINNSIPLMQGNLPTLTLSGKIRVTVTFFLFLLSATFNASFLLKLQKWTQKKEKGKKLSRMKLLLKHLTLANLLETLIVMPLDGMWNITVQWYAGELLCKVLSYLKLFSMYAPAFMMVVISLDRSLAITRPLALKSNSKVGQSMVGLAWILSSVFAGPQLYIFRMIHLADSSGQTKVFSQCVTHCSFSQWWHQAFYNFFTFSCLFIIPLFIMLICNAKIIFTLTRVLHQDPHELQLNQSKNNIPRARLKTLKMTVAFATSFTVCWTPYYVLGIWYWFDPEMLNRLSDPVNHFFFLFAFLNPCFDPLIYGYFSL
Chain of D(2) dopamine receptor (Homo sapiens) (P14416 whole entry, looked up): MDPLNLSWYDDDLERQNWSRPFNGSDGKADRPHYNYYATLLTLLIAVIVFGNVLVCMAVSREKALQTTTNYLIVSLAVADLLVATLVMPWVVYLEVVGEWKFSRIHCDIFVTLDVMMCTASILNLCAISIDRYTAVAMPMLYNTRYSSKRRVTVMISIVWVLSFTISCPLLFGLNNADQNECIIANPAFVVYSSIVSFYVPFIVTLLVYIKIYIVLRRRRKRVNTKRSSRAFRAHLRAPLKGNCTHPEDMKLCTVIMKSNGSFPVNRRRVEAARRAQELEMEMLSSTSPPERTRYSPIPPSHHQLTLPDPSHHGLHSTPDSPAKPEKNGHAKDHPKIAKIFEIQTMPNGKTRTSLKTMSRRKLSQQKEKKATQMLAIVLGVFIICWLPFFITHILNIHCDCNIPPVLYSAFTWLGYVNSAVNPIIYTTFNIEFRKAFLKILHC

Structure (SMILES)	Potency [1]	Potency [2]	Potency [3]	Potency [4]	Potency [5]	Potency [6]	Potency [7]	Potency [8]	Potency [9]	Potency [10]	Potency [11]	Potency [12]	Potency [13]	Potency [14]	Potency [15]	Potency [16]	Potency [17]	Potency [18]	Potency [19]	Potency [20]
N#CC(Cl)Cl	inactive	59.5 µM (active)	inactive	inactive	inactive	inactive	inactive	inactive	inactive	inactive	inactive	inactive	inactive	inactive	inactive	inactive	–	–	–	–
CSc1nc(NC(C)C)nc(NC(C)C)n1	inactive	inactive	inactive	inactive	inactive	inactive	inactive	inactive	inactive	inactive	inactive	inactive	–	inactive	–	inactive	inactive	inactive	–	–
CC(C)(C1CCC(O)CC1)C1CCC(O)CC1 (stereo not given)	inactive	inactive	inactive	inactive	inactive	inactive	inactive	inactive	inactive	inactive	inactive	inactive	–	inactive	–	inactive	inactive	inactive	–	–
CCN(Cc1ccc(Cl)nc1)/C(=C/[N+](=O)[O-])NC	inactive	inactive	inactive	inactive	inactive	inactive	inactive	inactive	inactive	inactive	inactive	inactive	inactive	inactive	inactive	inactive	inactive	inactive	–	–
CC(C)(C#N)N=NC(C)(C)C#N	inactive	inactive	inactive	inactive	inactive	inactive	inactive	inactive	inactive	inactive	inactive	inactive	inactive	inactive	inactive	inactive	inactive	inactive	inactive	–
COC(=O)NS(=O)(=O)c1ccc(N)cc1	inactive	inactive	inactive	inactive	inactive	inactive	inactive	inactive	inactive	inactive	inactive	inactive	inactive	inactive	inactive	inactive	inactive	inactive	inactive	–
Clc1ccc(C(Cl)(Cl)Cl)c(Cl)c1	inactive	inactive	inactive	inactive	inactive	inactive	inactive	inactive	inactive	inactive	inactive	inactive	inactive	inactive	inactive	inactive	inactive	inactive	inactive	–
CCOC(=O)Nc1cccc(OC(=O)Nc2ccccc2)c1	inactive	inactive	inactive	inactive	inactive	inactive	inactive	inactive	inactive	inactive	inactive	inactive	inactive	inactive	inactive	inactive	inactive	inactive	inactive	–
CN(C)NC(=O)CCC(=O)O	inactive	inactive	inactive	inactive	inactive	inactive	inactive	inactive	inactive	inactive	inactive	inactive	inactive	inactive	inactive	inactive	inactive	–	inactive	–
C=C1CC[C@@]2(O)[C@H]3Cc4ccc(O)c5c4[C@@]2(CCN3CC2CC2)[C@H]1O5	inactive	inactive	inactive	inactive	inactive	inactive	inactive	inactive	inactive	inactive	inactive	inactive	inactive	inactive	inactive	inactive	inactive	inactive	–	–
ClCc1cccnc1	inactive	inactive	inactive	inactive	inactive	inactive	inactive	inactive	inactive	inactive	inactive	inactive	inactive	inactive	inactive	inactive	inactive	–	inactive	–
COC(=O)C(Cl)C(=O)OC	inactive	inactive	inactive	inactive	inactive	inactive	inactive	inactive	inactive	inactive	inactive	inactive	inactive	inactive	inactive	inactive	inactive	inactive	inactive	–
C#CC(C)(C)NC(=O)c1cc(Cl)cc(Cl)c1	inactive	inactive	inactive	inactive	inactive	inactive	inactive	inactive	inactive	inactive	inactive	inactive	inactive	inactive	inactive	inactive	inactive	inactive	–	–
CCc1cccc(C)c1N(C(=O)CCl)C(C)COC (stereo not given)	inactive	57.6 µM (active)	inactive	inactive	inactive	inactive	inactive	inactive	inactive	inactive	inactive	inactive	inactive	inactive	inactive	inactive	inactive	inactive	inactive	–
Nc1ccc(-c2ccc(N)c(Cl)c2)cc1Cl	inactive	inactive	inactive	inactive	inactive	inactive	inactive	inactive	inactive	–	inactive	inactive	inactive	inactive	–	inactive	inactive	inactive	inactive	inactive
